Results from article PMC7819943, “Rice protein-binding microarrays: a tool to detect cis-acting elements near promoter regions in rice”.
The full ranking holds about 39,000 sequences; the median of “fluorescence intensity (a.u.)” is about 4,300, and the highest 2% start at about 39,000. Shown is part of a subset that was picked to be rich in the highest values.

target: T1, OsSMF1 (Oryza sativa, UniProt Q6ZLB0 1-436); assay: protein-binding microarray (RPBM); PBS, 2% BSA, 51.3 ng/ul salmon testes DNA, 50 uM zinc acetate, 200 nM TF, 25 C, 1 h; high values mean tight binding; settings: protein: recombinant; tags: N-terminal polyhistidine and DsRed monomer fusion (pET32a); chain copies: 2; label: CyDye5-dUTP incorporated in the synthesized complementary strand; 3' TTTTT single-stranded linker to array surface; dsDNA, one strand shown
T1 sequence: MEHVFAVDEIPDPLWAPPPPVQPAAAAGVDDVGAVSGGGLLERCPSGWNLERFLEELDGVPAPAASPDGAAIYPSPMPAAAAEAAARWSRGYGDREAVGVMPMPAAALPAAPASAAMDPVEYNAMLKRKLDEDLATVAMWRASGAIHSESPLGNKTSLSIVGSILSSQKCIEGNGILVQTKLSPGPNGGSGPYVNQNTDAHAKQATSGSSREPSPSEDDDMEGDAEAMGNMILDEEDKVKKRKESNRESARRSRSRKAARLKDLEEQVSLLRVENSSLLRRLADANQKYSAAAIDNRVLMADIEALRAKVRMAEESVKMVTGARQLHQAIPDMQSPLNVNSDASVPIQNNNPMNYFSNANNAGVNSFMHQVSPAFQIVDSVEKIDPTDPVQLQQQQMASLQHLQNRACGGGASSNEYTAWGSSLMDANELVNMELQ
Method in brief: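 Ni–NTA purification followed expression in E. coli BL21-CodonPlus of transcription factors fused N-terminally to a polyhistidine tag and DsRed. At 200 nM in PBS with 2% BSA, salmon testes DNA and 50 µM zinc acetate, the protein was incubated for 1 h at 25 °C with a custom Agilent array that had been primer-extended with Cy5-dUTP and blocked with 2% BSA. After washing, the array was read on an Axon 4000B scanner. The binding signal is per-feature fluorescence intensity in arbitrary units.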

| Sequence | binding signal |
| --- | --- |
| TCCAAGCCGTCCACTCCCCTCCGATCCAACGGTCCAAACCCGGAGTCACCTAGTGCAG | 21800 fluorescence intensity (a.u.) |
| TTATGATGTAATTAGGCTCAAAAGATTCGTCTCGCAATTTCGGAGTCACCTAGTGCAG | 44200 fluorescence intensity (a.u.) |
| TCCCTCCCTCCGCCGCGCCACGCCCACCCACGCATCCATCCGGAGTCACCTAGTGCAG | 4110 fluorescence intensity (a.u.) |
| GCTTGCTTTGTCACATGCAGTTTTACACCTTTTATTTCTCCGGAGTCACCTAGTGCAG | 6070 fluorescence intensity (a.u.) |
| ACCAACAAGGTCGTCGCCGACGACGCCGACGCCGACGCCGCGGAGTCACCTAGTGCAG | 27600 fluorescence intensity (a.u.) |
| CCCGGGCCTCGCCGCGCCGCGCCACGCCACGCCTCCGCCCCGGAGTCACCTAGTGCAG | 7580 fluorescence intensity (a.u.) |
| TGAATATAAACACAACTACATTTAGCGACAGAAGAAGAACCGGAGTCACCTAGTGCAG | 40600 fluorescence intensity (a.u.) |
| TTAATTATTAAATTCTTTTCACTGTCTACTACTTGTTCCGCGGAGTCACCTAGTGCAG | 22300 fluorescence intensity (a.u.) |
| CCGTTGAATGTGCCAGACAAACTGAGTGTAATTTAATATTCGGAGTCACCTAGTGCAG | 65100 fluorescence intensity (a.u.) |
| ATCAACAACTGTATTTAAAATGGGACGAATAGAGTAAATGCGGAGTCACCTAGTGCAG | 20200 fluorescence intensity (a.u.) |
| CTCTCCCAGCGGTAATGGAGGGCGGTTTTGCTGACGTGGCCGGAGTCACCTAGTGCAG | 58300 fluorescence intensity (a.u.) |
| CTCAGTATATATGTTTTGAATTCATTATGACATCTTTACACGGAGTCACCTAGTGCAG | 3360 fluorescence intensity (a.u.) |
| GGGGAGAGGGAGGAGGAGGAGGAGAGTGGCTACTAGTACTCGGAGTCACCTAGTGCAG | 3380 fluorescence intensity (a.u.) |
| GGCCTTGCCACGAGCCCACGAGAGGTTTGGTTGATGGGCCCGGAGTCACCTAGTGCAG | 46500 fluorescence intensity (a.u.) |
| TCGATTGGGGATTGGGGATTGGGGATCAGGAGGGATGGGGCGGAGTCACCTAGTGCAG | 4350 fluorescence intensity (a.u.) |
| TTCTTCCCTTCACATAGGAATTGGATGATGTGGAGACTTTCGGAGTCACCTAGTGCAG | 7630 fluorescence intensity (a.u.) |
| CTCTTTTCCCCATCTCACATACTGTGCCTTGCCTCCATAACGGAGTCACCTAGTGCAG | 65200 fluorescence intensity (a.u.) |
| GTATCCATTCCTGCAAATCCAAGTTGGCAATTCCGAGGGCCGGAGTCACCTAGTGCAG | 3340 fluorescence intensity (a.u.) |
| GATAGGCAAAGCTTCGAACTTTGGGCTGAAAACAAATTTTCGGAGTCACCTAGTGCAG | 28400 fluorescence intensity (a.u.) |
| ACAGTACTTGGCTGTAGCGGGCATCTTGTCCTGGCATGTGCGGAGTCACCTAGTGCAG | 3600 fluorescence intensity (a.u.) |
| AGGGAAAAGAGGAGACGGGAGGAAAGGAACGGAGGAGATGCGGAGTCACCTAGTGCAG | 3340 fluorescence intensity (a.u.) |
| ATGCATCTAAGCATATTAGCTATATACCACATCATTTTCACGGAGTCACCTAGTGCAG | 4780 fluorescence intensity (a.u.) |

| Sequence | binding signal |
| --- | --- |
| GGATTAATTAGTCTCAAAAGATTCGTCTCGCGGTTTCCAGCGGAGTCACCTAGTGCAG | 29400 fluorescence intensity (a.u.) |
| CTTCGGCCTTAGCTCCAAATCCGATGTAAATTTACCAAATCGGAGTCACCTAGTGCAG | 61700 fluorescence intensity (a.u.) |
| TCCTCCTTCCTTCCACCTCACCCCAACCCCAACCCCAACCCGGAGTCACCTAGTGCAG | 4080 fluorescence intensity (a.u.) |
| TTCTATTCTCCCAAAATTCCTATAGAACGAGATATTCCATCGGAGTCACCTAGTGCAG | 22200 fluorescence intensity (a.u.) |
| GTGTGGGGATAAACAGAGGTAGAGACATGTGTCAGATGACCGGAGTCACCTAGTGCAG | 3150 fluorescence intensity (a.u.) |
| TCGCTGATGAAAATGATGAGCATGGTGAGGGGAAGAAGGGCGGAGTCACCTAGTGCAG | 22400 fluorescence intensity (a.u.) |
| GTATTGCTGCTGTGATGGAACAAGCTCAGCAGGGTGACATCGGAGTCACCTAGTGCAG | 3290 fluorescence intensity (a.u.) |
| GAATTGCCACGTAGGCGCCACGTCATATGAAGACCGAGTCCGGAGTCACCTAGTGCAG | 45500 fluorescence intensity (a.u.) |
| AATTCTAGGTCCAGCACTGTGCTTACCTGTATAGAAGCCTCGGAGTCACCTAGTGCAG | 3200 fluorescence intensity (a.u.) |
| CTGCACGTTACTCACGTGGCATCTCCAACTCTACCGCCAACGGAGTCACCTAGTGCAG | 7570 fluorescence intensity (a.u.) |
| TTAACAGTTGGTTACTAGTCCTAATTAATTCAGTAGCAATCGGAGTCACCTAGTGCAG | 4700 fluorescence intensity (a.u.) |
| CGGGTAGGCGAACACGTCGCTGACGCCGCACCGCTCCAGCCGGAGTCACCTAGTGCAG | 6760 fluorescence intensity (a.u.) |
| TTGCTAGTTGGTACAAAGTAAGCATGCAACACTTGTATGCCGGAGTCACCTAGTGCAG | 42200 fluorescence intensity (a.u.) |
| GCCATGCATCCATACACGTCTACACTCTACACCCATTAACCGGAGTCACCTAGTGCAG | 4850 fluorescence intensity (a.u.) |
| TTTATTACACAACGCAACTGGCCAGACTTTAGCGGGTCATCGGAGTCACCTAGTGCAG | 46000 fluorescence intensity (a.u.) |
| CATATTATAAAATGTTGTGCTAATTATTATCGGTGTATATCGGAGTCACCTAGTGCAG | 22300 fluorescence intensity (a.u.) |
| ATAAAGAATATGTAGAATTGGAACTATGCTAAGAGAAGAGCGGAGTCACCTAGTGCAG | 3280 fluorescence intensity (a.u.) |
| GGCGCCGTGCCGTAATCCATCTCCTCCGTCGTCCAACCTCCGGAGTCACCTAGTGCAG | 44900 fluorescence intensity (a.u.) |
| ACAGGGGCAGGGGTCATGTGGTGGAGGTAATCAATTAATCCGGAGTCACCTAGTGCAG | 3660 fluorescence intensity (a.u.) |
| GATTGTTGGTAGCTAGGTAGCTGTGGCCAAGAAAGTGAGACGGAGTCACCTAGTGCAG | 3810 fluorescence intensity (a.u.) |
| TGCGGATCTAATTGCCACGTAAGCGCCACGACAATGACACCGGAGTCACCTAGTGCAG | 16800 fluorescence intensity (a.u.) |
